{"source": "PubChem BioAssay (Tox21)", "note": "Several values for one entry are separate records, joined by “and”; a condition that tells them apart may be missing. Equal values may be shown once. Inconclusive results are not listed. Entries that show only a call come without a potency. Activity calls are given as the source filed them. The call rests on the fitted dose curve; in most records, active means well fitted inhibition curve with a large enough effect in the repeat runs; inconclusive means weak or mixed curves, or effect the other way; inactive means no such curve, though single readings can be large or run the other way. Potency means the concentration at half of the fitted maximal effect.", "data": [{"molecular_target": "Androgen receptor (Homo sapiens) (UniProt P10275)", "sequence (P10275 whole entry, looked up)": "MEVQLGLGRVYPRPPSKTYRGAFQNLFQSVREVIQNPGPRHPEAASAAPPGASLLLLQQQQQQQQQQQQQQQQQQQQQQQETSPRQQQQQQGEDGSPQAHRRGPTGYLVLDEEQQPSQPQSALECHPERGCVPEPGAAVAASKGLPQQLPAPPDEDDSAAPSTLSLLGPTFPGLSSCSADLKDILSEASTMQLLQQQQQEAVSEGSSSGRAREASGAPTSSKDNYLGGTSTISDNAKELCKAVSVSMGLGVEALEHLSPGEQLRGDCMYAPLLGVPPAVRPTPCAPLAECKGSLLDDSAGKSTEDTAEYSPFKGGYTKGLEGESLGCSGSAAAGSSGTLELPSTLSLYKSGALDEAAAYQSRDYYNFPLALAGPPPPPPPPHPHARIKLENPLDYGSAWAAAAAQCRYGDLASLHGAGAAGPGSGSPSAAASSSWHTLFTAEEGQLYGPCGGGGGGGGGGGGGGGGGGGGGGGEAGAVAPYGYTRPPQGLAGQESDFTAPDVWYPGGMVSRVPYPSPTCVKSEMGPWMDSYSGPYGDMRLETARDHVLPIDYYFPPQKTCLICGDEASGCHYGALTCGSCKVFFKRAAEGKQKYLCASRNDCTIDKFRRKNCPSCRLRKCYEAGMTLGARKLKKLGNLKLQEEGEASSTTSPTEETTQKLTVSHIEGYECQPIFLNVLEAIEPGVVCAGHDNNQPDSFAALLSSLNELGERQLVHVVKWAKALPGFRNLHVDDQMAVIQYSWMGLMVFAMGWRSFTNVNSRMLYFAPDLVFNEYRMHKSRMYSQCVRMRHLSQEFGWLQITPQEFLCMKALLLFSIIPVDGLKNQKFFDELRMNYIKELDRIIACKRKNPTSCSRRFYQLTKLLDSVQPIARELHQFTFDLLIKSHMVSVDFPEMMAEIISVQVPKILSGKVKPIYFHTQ", "test": "qHTS assay to identify small molecule antagonists of the androgen receptor (AR) signaling pathway using the MDA cell line (AID 743042; further: nearly all actives have a fitted effect of over 55% in size)", "conditions": "MDA-kb2 AR-luc, MMTV luciferase, R1881 antagonist, 16 h; series mostly up to 70.3 µM", "from_the_text": "U.S. Tox21 Program National Center for Advancing Translational Sciences [NCATS] NIH Chemical Genomics Center [NCGC] U.S. Environmental Protection Agency [EPA] National Institutes of Environmental Health Sciences [NIEHS] National Toxicology Program [NTP] U.S. Food and Drug Administration [FDA] Tox21 Assay Overview: Androgen receptor (AR), a nuclear hormone receptor, plays a critical role in AR-dependent prostate cancer and other androgen related diseases. Endocrine disrupting chemicals (EDCs) and their interactions with steroid hormone receptors like AR may cause disruption of normal endocrine function as well as interfere with metabolic homeostasis, reproduction, developmental and behavioral functions. To identify the compounds that inhibit AR signaling, MDA-kb2 AR-luc cell line (from ATCC, deposited by Wilson et al.) was used to screen the Tox21 10K compound library. MDA-kb2 AR-luc cell line is human breast carcinoma cell line that was stably transfected with a luciferase reporter gene under control of the MMTV promoter containing response elements for both androgen receptor (AR) and glucocorticoid receptor (GR).\nTox21 Assay Protocol Summary: MDA-kb2 cells were dispensed at 3,000 cells/4 uL/well of culture medium into white wall/solid-bottom 1536-well plates using a Multidrop Combi (ThermoFisher Scientific, Waltham, MA) dispenser. After the assay plates were incubated at a 37C and 0% CO2 for 5 hr, 23 nL of compounds dissolved in DMSO, positive controls or DMSO only was transferred to the assay plate by a Pintool station (Kalypsys, San Diego, CA), followed by addition of 1 uL of agonist (R1881) in culture medium using a Bioraptr Flying Reagent Dispenser (FRD) workstation (Beckman Coulter, Indianapolis, IN, USA). The plates were incubated at a 37C and 0% CO2 for 16 h. After 15.5 h incubation, 1uL of CellTiter-Fluor reagent (Promega, Madison, WI) was added using a Bioraptr FRD to each plate for measuring cytotoxicity. The fluorescence intensity was quantified on a ViewLux plate reader (PerkinElmer, Shelton, CT) following 30 min incubation at 37C and 0% CO2. For measuring luciferase reporter gene activity, 4 uL of ONE-Glo reagent (Promega) was added to each plate using a Bioraptr FRD and luminescence was quantified on a ViewLux (PerkinElmer) plate reader after 30 min incubation at room temperature.", "values": [{"smiles": "O=CC=O", "Potency": "inactive"}, {"smiles": "FC(F)OC(F)(F)C(F)Cl", "note": "(stereo not given)", "Potency": "inactive"}, {"smiles": "O=C(Cl)OCCOCCOC(=O)Cl", "Potency": "inactive"}, {"smiles": "COCc1cnc(C2=NC(C)(C(C)C)C(=O)N2)c(C(=O)O)c1", "note": "(stereo not given)", "Potency": "inactive"}, {"smiles": "CN1C(=O)CN=C(c2ccccc2)c2cc([N+](=O)[O-])ccc21", "Potency": "inactive"}, {"smiles": "NP(N)(=O)NC(=O)c1ccc(F)cc1", "Potency": "inactive"}, {"smiles": "CC(C)(C)CC(C)(C)c1ccc(O)cc1", "Potency": "inactive"}, {"smiles": "O=C(O)CCCOc1ccc(Cl)cc1Cl", "Potency": "inactive"}, {"smiles": "CN(C1CCCCC1)C1CCCCC1", "Potency": "inactive"}, {"smiles": "Clc1ccc2ccccc2c1", "Potency": "inactive"}, {"smiles": "N#CC(C#N)=Cc1ccc(O)c(O)c1", "Potency": "inactive"}, {"smiles": "CC(Cl)C(=O)O", "note": "(stereo not given)", "Potency": "inactive"}, {"smiles": "CCCCCBr", "Potency": "inactive"}, {"smiles": "CC(C)(C)NCC(O)c1cc(Cl)c(N)c(C(F)(F)F)c1", "note": "(stereo not given)", "Potency": "inactive"}, {"smiles": "CN1CC[C@]23c4c5ccc(O)c4O[C@H]2[C@@H](O)C=C[C@H]3[C@H]1C5", "Potency": "inactive"}, {"smiles": "O=C(NCNC(=O)NC1C(=O)NC(=O)N1CO)NC1C(=O)NC(=O)N1CO", "note": "(stereo not given)", "Potency": "inactive"}, {"smiles": "CCC1(C2=NCCN2)Cc2ccccc2O1", "note": "(stereo not given)", "Potency": "inactive"}, {"smiles": "C[C@]12C=CC3=C4CCC(=O)C=C4CC[C@H]3[C@@H]1CC[C@@H]2O", "Potency": "inactive"}, {"smiles": "C[CH2][Hg][S]c1ccccc1C(=O)O", "Potency": "9.44 µM (active) and 7.7 µM (active)"}, {"smiles": "COP(=O)(OC)OC(Br)C(Cl)(Cl)Br", "note": "(stereo not given)", "Potency": "68.7 µM (active) and 61.1 µM (active)"}, {"smiles": "CCC1(CCC(C)C)C(=O)NC(=O)NC1=O", "Potency": "inactive"}, {"smiles": "Cc1cnc(C2=NC(C)(C(C)C)C(=O)N2)c(C(=O)O)c1", "note": "(stereo not given)", "Potency": "inactive"}, {"smiles": "C[N+](C)(C)CC1CO1", "note": "(stereo not given)", "Potency": "inactive"}, {"smiles": "CCOP(=S)(S)OCC", "Potency": "inactive"}, {"smiles": "CC(C)(C)N(NC(=O)c1ccc(Cl)cc1)C(=O)c1ccccc1", "Potency": "inactive"}, {"smiles": "COC(=O)C1(O)c2ccccc2-c2ccccc21", "Potency": "inactive"}, {"smiles": "CC1(C)[C@H](C(=O)O[C@H](C#N)c2cccc(Oc3ccccc3)c2)[C@@H]1C=C(Br)Br", "Potency": "inactive"}, {"smiles": "ClCc1ccccc1Cl", "Potency": "inactive"}, {"smiles": "O=C(N[C@H]1CN2CCC1CC2)c1ccc2c(c1)OCCO2", "Potency": "inactive"}, {"smiles": "Nc1c(Br)cc(Br)c2c1C(=O)c1ccccc1C2=O", "Potency": "inactive"}, {"smiles": "CC(=O)NNc1ccccc1", "Potency": "inactive"}, {"smiles": "COc1ccc2c(c1OC)C(=O)O[C@H]2[C@@H]1c2cc3c(cc2CCN1C)OCO3", "Potency": "inactive"}, {"smiles": "C=C(Cl)Cl", "Potency": "inactive"}, {"smiles": "CN(C)N", "Potency": "inactive"}, {"smiles": "O=C(O)COc1cc(Cl)c(Cl)cc1Cl", "Potency": "inactive"}]}]}
